From ChEMBL document CHEMBL3988442, “University of Dundee, Small-Polar-MMV Screening Library” (2021)

Key:
[1] = biological target: T1, Aspartate--tRNA(Asp/Asn) ligase (Mycobacterium tuberculosis (strain ATCC 25618 / H37Rv)) (UniProt P9WFW3); experiment: Assay for Asp RNA synthetase-1 from Mycobacterium tuberculosis; assay type: functional; set-up: scale not given: direction of the effect not stated beside the values; details: 30 µM; also: in the data most compounds retested in dose-response had high values
T1 sequence (whole entry): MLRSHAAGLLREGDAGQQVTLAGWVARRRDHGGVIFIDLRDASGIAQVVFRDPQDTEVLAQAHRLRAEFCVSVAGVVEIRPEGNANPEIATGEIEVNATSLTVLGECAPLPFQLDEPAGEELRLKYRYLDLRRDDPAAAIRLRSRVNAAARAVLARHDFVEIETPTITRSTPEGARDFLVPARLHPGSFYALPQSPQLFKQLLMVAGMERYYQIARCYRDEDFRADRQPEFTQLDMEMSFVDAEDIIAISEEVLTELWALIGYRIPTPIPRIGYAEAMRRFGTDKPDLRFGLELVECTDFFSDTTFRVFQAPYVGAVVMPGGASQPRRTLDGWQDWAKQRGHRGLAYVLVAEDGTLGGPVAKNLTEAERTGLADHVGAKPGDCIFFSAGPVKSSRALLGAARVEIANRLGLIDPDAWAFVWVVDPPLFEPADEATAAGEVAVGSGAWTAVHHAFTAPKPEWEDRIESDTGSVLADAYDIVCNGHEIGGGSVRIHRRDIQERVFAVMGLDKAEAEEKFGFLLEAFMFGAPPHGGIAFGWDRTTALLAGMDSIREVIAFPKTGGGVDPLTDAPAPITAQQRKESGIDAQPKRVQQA

[2] = biological target: Shiga toxin 2 (Escherichia coli O157:H7) (UniProt P09385+P09386); experiment: E. coli 0.157:H7 Shiga Toxin SOP - stx2 screening assay; assay type: functional; set-up: scale not given: direction of the effect not stated beside the values; details: 30 µM

| SMILES | Percent Effect [1] | Percent Effect [2] |
| --- | --- | --- |
| NC(=O)c1ccc(S(=O)(=O)NC2CCN(Cc3ccccc3)C2=O)cc1 (centres undefined) | -5.17% | 5.52% |
| COCC1c2nnn(CC3CC3)c2CCN1C(=O)Cc1cccs1 (centres undefined) | 4.11% | -2.97% |
| CC(C)c1nnc2n1CCN(C(=O)c1ccc(CN(C)C)cc1)C2 | -0.75% | 17.3% |
| Cc1cnn(CC2CCCCN2CCCS(N)(=O)=O)c1 (centres undefined) | -8.36% | -56.9% |
| O=C(NCCn1ccc(-c2ccccn2)n1)c1ccncc1 | -6.73% | -58.6% |
| Cc1nnc2n1CCN(C(=O)c1cn(-c3ccccc3Cl)nn1)C2 | -0.98% | -42.4% |
| CC(C)NC(=O)CC1COC2(CCN(Cc3cccs3)CC2)C1 (centres undefined) | -0.0228% | -27.2% |
| Cc1cnc(CNc2c(F)cccc2-n2cccn2)o1 | -2.01% | -27.4% |
| C[C@@H]1CN(C(=O)NC2CC2)C[C@]12CCN(c1ccsc1)C2=O | 2.34% | -3.08% |
| CC(CNC(=O)N1CCN(CC(F)F)CC1)Cc1cccs1 (centres undefined) | -1.76% | 0.53% |
| Cc1ccc(-c2nc(CNC3CCc4ncnn4C3)co2)c(C)c1 (centres undefined) | -9.8% | -22% |
| COCCCC1(CO)CCCN(CCc2ccccc2)C1 (centres undefined) | -0.201% | -15.6% |
| CN(Cc1ccccc1Br)C(=O)Cn1nc(-c2ccc(F)cc2)oc1=O | 7.4% | -11.3% |
| O=C(NCCc1ccc(Cl)s1)NCc1nnc2n1CCC2 | 2.25% | 22.9% |
| CN1CCC(c2ncc3c(n2)CCN(C(=O)CC2C=CCC2)C3)CC1 (centres undefined) | 0.956% | -1.54% |
| O=C1CC(c2ccccc2)C2(CCN(Cc3ccccn3)CC2)N1 (centres undefined) | 2.57% | -17.4% |
| Cc1ncsc1C(=O)N(C)CCc1ccncc1 | -1.68% | 19.9% |
| COCCN1C(=O)CC(N2CCN(c3ccc(OC)cc3)CC2)C1=O (centres undefined) | -5.68% | 3.53% |
| CCc1nnc2n1CCN(C(=O)c1cc3cc(F)ccc3[nH]1)C2 | -1.91% | -31.4% |
| CN(C)c1cc(C(=O)N2CCN(S(C)(=O)=O)CC2)ccn1 | -0.122% | -36.9% |
| CCc1cc(NCc2ccccc2CN2CCCC2)n2ncnc2n1 | 7.58% | -25.4% |
| COCc1nc(C(=O)NS(=O)(=O)c2ccc(C)s2)cs1 | 0.678% | -34.1% |
| COc1c(C(=O)NCc2cccnc2)nnn1Cc1ccc(C)cc1 | -4.7% | -4.95% |
| CCN(C(c1cccnc1)c1ccc2c(c1)CCO2)S(C)(=O)=O (centres undefined) | -3.44% | -49.4% |

| SMILES | Percent Effect [1] | Percent Effect [2] |
| --- | --- | --- |
| Cc1nccn1Cc1nnc(C2CCCN(Cc3cccnc3)C2)n1C (centres undefined) | -2.79% | 4.73% |
| CCC(CC)c1cc(CNC(=O)N2CCOC(C)C2)on1 (centres undefined) | -0.437% | -11.9% |
| COc1ccccc1CN1CCC2(CC1)CC(Oc1ccccn1)CO2 (centres undefined) | 1.6% | -0.702% |
| Cc1cnc(N2C[C@H]3C[C@H](C(=O)N(C)C)[C@@H](C2)O3)nc1 | 2.79% | -23.4% |
| c1ccc2cc(OCCN3CCOC(Cn4cncn4)C3)ccc2c1 (centres undefined) | -2.92% | -29.2% |
| C=Cc1ccc(C(=O)N2CCCC(Nc3ccc(OC)cc3)C2)cc1 (centres undefined) | 1.04% | -6.01% |
| CCNC(=O)N1CCN(Cc2nc3ccccc3[nH]2)[C@@H]2CS(=O)(=O)C[C@@H]21 | 2.89% | -6.12% |
| CNC(=O)CC1CC2(CCN(Cc3nccs3)CC2)c2ccccc21 (centres undefined) | -1.76% | -4.71% |
| CC(C)CN1CCC2(CCN(Cc3ccoc3)CC2)C1=O | 6.3% | -11.6% |
| Cn1cc(-c2csc(N3CCN(C(=O)OC(C)(C)C)CC3)n2)cn1 | 0.501% | -1.73% |
| Cc1cnn(CC2CCCN2C(=O)CCCc2nc(C)no2)c1 (centres undefined) | -0.389% | -14.7% |
| CC(C)c1csc(C2CCCN(C(=O)c3ncccn3)C2)n1 (centres undefined) | -2.21% | -20% |
| CCc1cnc2c(c1Nc1ccncc1)c(=O)n(C)c(=O)n2C | 0.918% | -8.05% |
| CN(C)c1cncc(C2CCN(C(=O)CO)CC2)n1 | 2.1% | 7.95% |
| O=C(c1csc(Br)c1)N1CCCC(n2ccnc2)C1 (centres undefined) | -1.27% | -53.5% |
| O=C1NCc2ccc(NC(=O)C3CCCN3c3nccs3)cc21 (centres undefined) | 0.522% | -17.5% |
| CC(=O)N1CCC2(CC1)COCCN2CCN(C)C | 0.524% | 1.75% |
| CC(C)c1nc(C2CCCN(C(=O)CCn3ccnc3)C2)no1 (centres undefined) | 5.96% | 3.56% |
| CC1CCN(S(=O)(=O)NCCCn2cncn2)CC1 | -2.66% | -6.63% |
| Cc1cc(OCC(=O)N2CCCC(c3ccn[nH]3)C2)no1 (centres undefined) | -5.07% | 2.75% |
| CCOC(C)c1nc(CN2CCN(c3nccc(C)n3)CC2)cs1 (centres undefined) | -0.859% | -1.8% |
| Cn1cc(CN2CCc3onc(COc4cccnc4)c3C2)cn1 | -6.13% | -65.9% |
| CC(C)NC(=O)Nc1ccc(CNCc2cccc(OC(F)F)c2)cc1 | 4.98% | -103% |
